# According to PubChem BioAssay (EPA / NIEHS):
# Calls of active or inactive are those of the source. Rule for the calls: active = hit-call score of the fitted dose curve at least 0.9, where 1 is the maximum; inactive = score below 0.9.
# Key:
# [1] = ATG_GRE_CIS: Attagene CIS-FACTORIAL HepG2 Assay for human Glucocorticoid Response Elements (GRE) (AID 2282947); conditions: HepG2 GRE cis-reporter, Attagene multiplex mRNA; AC50: actives raise or lower the signal unless noted; outcome: actives raise or lower the signal unless noted
# Outline: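 Transient MRTU transfection of human HepG2 liver cells; cis-regulated reporters report endogenous factors. 24 h dosing → RNA isolation → RT-PCR → 6-FAM primer extension → HpaI cut → CE fragment analysis. Bidirectional fit, DMSO negative control.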
# [2] = ATG_ISRE_CIS: Attagene CIS-FACTORIAL HepG2 Assay for human Interferon Regulatory Factor 1 (IRF1) binding to an Interferon-Stimulated Response Element (ISRE) (AID 2282948); conditions: HepG2 ISRE cis-reporter (Attagene), mRNA transcription readout; actives raise or lower the signal
# Outline: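 Cell-based cis-reporter assay; HepG2; 24 h exposure; reporter mRNA by RT-PCR plus capillary electrophoresis fluorescence; activity in either direction scored relative to DMSO.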
# [3] = ATG_M_32_CIS: Attagene CIS-FACTORIAL HepG2 Assay for M32 Transcription Factor (Internal Marker) (AID 2282949); conditions: HepG2 Attagene cis-factorial M32 reporter, mRNA; actives raise or lower the signal;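 note: background control marker of the multiplexed CIS panel rather than a real target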
# Outline: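 HepG2 cells transiently transfected with multiplexed cis-regulated reporter units, dosed 24 h. Reporter mRNA quantified by RT-PCR, 6-FAM labelling, HpaI digestion and capillary electrophoresis; bidirectional fit vs DMSO.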
# [4] = ATG_M_06_CIS: Attagene CIS-FACTORIAL HepG2 Assay for M06 Transcription Factor (Internal Marker) (AID 2282950); conditions: HepG2 Attagene CIS-FACTORIAL M06 internal marker reporter; actives raise or lower the signal
# Outline: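 Steps: transfect HepG2 with multiplexed cis-element reporter constructs; dose chemical 24 h; extract RNA with DNase treatment; reverse-transcribe, PCR-amplify, 6-FAM label, HpaI digest; separate fragments by capillary electrophoresis. Activity fitted both directions versus DMSO.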
# [5] = target: Hypoxia-inducible factor 1-alpha (Homo sapiens) (UniProt Q16665); test: ATG_HIF1a_CIS: Attagene CIS-FACTORIAL HepG2 Assay for human Hypoxia Inducible Factor 1 (HIF1A) (AID 2282951); conditions: HepG2 Attagene cis-factorial HIF1a reporter transcription; actives raise or lower the signal
# Sequence of Hypoxia-inducible factor 1-alpha (Homo sapiens) (Q16665 whole entry, looked up): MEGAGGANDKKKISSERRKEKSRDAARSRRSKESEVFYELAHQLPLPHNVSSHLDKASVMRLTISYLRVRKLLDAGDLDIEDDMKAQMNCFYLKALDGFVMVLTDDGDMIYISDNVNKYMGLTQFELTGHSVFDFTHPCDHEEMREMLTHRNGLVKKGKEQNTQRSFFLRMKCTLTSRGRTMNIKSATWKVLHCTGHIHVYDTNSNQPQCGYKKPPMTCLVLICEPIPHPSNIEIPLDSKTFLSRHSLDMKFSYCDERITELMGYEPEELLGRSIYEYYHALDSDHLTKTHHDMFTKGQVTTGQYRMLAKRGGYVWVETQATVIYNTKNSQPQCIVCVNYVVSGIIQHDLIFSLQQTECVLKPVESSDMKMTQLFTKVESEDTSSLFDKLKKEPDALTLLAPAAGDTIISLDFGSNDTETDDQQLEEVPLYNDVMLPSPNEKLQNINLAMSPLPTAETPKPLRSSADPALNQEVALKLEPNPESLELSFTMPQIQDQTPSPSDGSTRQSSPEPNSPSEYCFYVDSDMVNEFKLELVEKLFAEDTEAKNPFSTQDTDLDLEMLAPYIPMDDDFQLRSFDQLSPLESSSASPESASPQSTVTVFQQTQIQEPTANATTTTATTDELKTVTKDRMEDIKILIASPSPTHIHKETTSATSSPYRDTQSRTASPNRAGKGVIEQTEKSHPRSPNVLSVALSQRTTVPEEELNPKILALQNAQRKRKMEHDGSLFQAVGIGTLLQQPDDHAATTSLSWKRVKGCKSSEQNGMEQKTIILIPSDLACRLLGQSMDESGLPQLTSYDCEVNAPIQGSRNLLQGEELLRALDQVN
# Outline: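 RT-PCR/capillary electrophoresis fluorescence readout of reporter transcripts from endogenous-TF-driven cis elements in transfected HepG2 cells, 24 h exposure; activity fitted in both directions against DMSO controls.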
# [6] = target: Hepatocyte nuclear factor 6 (Homo sapiens) (UniProt Q9UBC0); test: ATG_HNF6_CIS: Attagene CIS-FACTORIAL HepG2 Assay for human Hepatocyte Nuclear Factor 6 (HNF6) (AID 2282952); conditions: HepG2 Attagene cis-factorial HNF6 reporter transcription; actives raise or lower the signal
# Sequence of Hepatocyte nuclear factor 6 (Homo sapiens) (Q9UBC0 whole entry, looked up, the tested form may be a part): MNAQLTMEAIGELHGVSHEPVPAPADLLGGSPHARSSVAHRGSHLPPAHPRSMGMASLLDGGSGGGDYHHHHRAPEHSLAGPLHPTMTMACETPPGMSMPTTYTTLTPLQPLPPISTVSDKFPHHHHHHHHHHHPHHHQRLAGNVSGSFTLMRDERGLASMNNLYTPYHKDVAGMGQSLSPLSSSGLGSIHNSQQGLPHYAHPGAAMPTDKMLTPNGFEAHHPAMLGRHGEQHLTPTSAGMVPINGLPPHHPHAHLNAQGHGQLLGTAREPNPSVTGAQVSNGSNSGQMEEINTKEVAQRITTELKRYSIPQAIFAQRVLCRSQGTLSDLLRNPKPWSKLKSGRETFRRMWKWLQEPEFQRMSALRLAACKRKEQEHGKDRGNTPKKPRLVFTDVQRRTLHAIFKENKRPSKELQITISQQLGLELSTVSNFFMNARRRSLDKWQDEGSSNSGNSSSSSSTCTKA
# Outline: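 Reporter mRNA induction or loss in HepG2 after 24 h exposure; transient cis-MRTU transfection; fragments quantified by capillary electrophoresis; bidirectional analysis, DMSO as negative control.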
# [7] = target: Heat shock factor protein 1 (Homo sapiens) (UniProt Q00613); test: ATG_HSE_CIS: Attagene CIS-FACTORIAL HepG2 Assay for human Heat Shock Transcription Factor 1 (HSE) (AID 2282953); conditions: HepG2 HSE cis-reporter, Attagene RNA transcription; actives raise or lower the signal
# Sequence of Heat shock factor protein 1 (Homo sapiens) (Q00613 whole entry, looked up, the tested form may be a part): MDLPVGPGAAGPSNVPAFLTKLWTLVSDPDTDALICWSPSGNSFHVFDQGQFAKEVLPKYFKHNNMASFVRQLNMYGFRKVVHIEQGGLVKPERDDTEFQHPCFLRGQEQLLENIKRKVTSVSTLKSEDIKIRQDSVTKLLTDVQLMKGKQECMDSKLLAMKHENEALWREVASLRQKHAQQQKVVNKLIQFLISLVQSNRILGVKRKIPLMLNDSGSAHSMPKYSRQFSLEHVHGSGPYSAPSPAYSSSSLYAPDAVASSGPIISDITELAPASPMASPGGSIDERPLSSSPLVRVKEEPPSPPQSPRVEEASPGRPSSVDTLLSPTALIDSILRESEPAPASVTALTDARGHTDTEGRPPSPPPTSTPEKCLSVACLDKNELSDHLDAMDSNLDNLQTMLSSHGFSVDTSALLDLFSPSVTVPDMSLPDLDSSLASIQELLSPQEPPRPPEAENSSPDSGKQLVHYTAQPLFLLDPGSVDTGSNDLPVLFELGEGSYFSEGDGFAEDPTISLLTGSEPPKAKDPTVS
# Outline: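 Cells were transfected with cis-element-driven reporter constructs, dosed for 24 h, then total RNA was reverse-transcribed and reporter cDNA amplified, FAM-labelled and digested with HpaI. Fragments were resolved by capillary electrophoresis; gain or loss was fitted against DMSO.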
# [8] = ATG_MRE_CIS: Attagene CIS-FACTORIAL HepG2 Assay for human Metal Responsive Element (MRE) (AID 2282954); conditions: HepG2 MRE cis-reporter transcription, Attagene multiplex; actives raise or lower the signal
# Outline: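 Transient MRTU transfection of HepG2 (FuGene 6); 24 h dosing; total RNA → oligo(dT) RT, PCR, 6-FAM primer extension, HpaI cut, CE. Bidirectional fit vs DMSO.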
# [9] = ATG_PBREM_CIS: Attagene CIS-FACTORIAL HepG2 Assay for human Phenobarbital-responsive Enhancer Module (PBREM) (AID 2282955); conditions: HepG2 PBREM cis-reporter, Attagene multiplexed transcription; actives raise or lower the signal
# Outline: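 Reporter mRNA read by RT-PCR, 6-FAM primer extension, HpaI digestion and capillary electrophoresis. Transfected HepG2 cells, 24 h compound exposure. Gain or loss of signal fitted bidirectionally relative to DMSO baseline.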
# [10] = target: Paired box protein Pax-6 (Homo sapiens) (UniProt P26367); test: ATG_Pax6_CIS: Attagene CIS-FACTORIAL HepG2 Assay for human Paired Box 6 (PAX6) (AID 2282956); conditions: HepG2 CIS-FACTORIAL PAX6 reporter transcription, RNA readout; actives raise or lower the signal
# Sequence of Paired box protein Pax-6 (Homo sapiens) (P26367 whole entry, looked up): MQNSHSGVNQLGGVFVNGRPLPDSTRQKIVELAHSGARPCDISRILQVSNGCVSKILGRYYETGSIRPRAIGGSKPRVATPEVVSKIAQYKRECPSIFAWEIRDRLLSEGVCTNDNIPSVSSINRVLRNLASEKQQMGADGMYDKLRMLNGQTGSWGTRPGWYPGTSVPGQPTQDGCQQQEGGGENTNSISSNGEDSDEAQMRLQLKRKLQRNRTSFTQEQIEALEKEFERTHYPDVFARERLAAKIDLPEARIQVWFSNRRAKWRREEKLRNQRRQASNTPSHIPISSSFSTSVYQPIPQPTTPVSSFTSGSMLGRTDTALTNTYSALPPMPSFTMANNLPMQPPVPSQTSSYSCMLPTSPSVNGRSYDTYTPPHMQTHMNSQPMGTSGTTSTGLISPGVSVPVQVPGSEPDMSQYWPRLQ
# Outline: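 Multiplexed cis-reporter HepG2 system; 24 h treatment; reporter mRNA read by RT-PCR/CE fluorescence; bidirectional fit vs DMSO.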
Compound,outcome [1],outcome [2],outcome [3],outcome [4],outcome [5],outcome [6],outcome [7],outcome [8],outcome [9],outcome [10],AC50 [2],AC50 [5],AC50 [7],AC50 [8],AC50 [9],AC50 [3],AC50 [6],AC50 [10],AC50 [1]
O=C(OC(=O)C(F)(F)C(F)(F)F)C(F)(F)C(F)(F)F,inactive,inactive,inactive,inactive,inactive,inactive,inactive,inactive,inactive,inactive,,,,,,,,,
O=P(O)(O)CCC(F)(F)C(F)(F)C(F)(F)C(F)(F)C(F)(F)C(F)(F)F,inactive,inactive,inactive,inactive,inactive,inactive,inactive,inactive,inactive,inactive,,,,,,,,,
OCC(F)(F)C(F)(F)C(F)(F)C(F)(F)C(F)(F)C(F)(F)C(F)(F)C(F)(F)C(F)(F)C(F)(F)C(F)(F)F,inactive,inactive,inactive,inactive,inactive,inactive,inactive,inactive,inactive,inactive,,,,,,,,,
CCCCCCCCCCCCOC(=O)c1cc(O)c(O)c(O)c1,inactive,,inactive,inactive,,inactive,,,,inactive,11.1 µM (active),6.75 µM (active),8.12 µM (active),18.5 µM (active),21.3 µM (active),,,,
COC1=CC(=O)C[C@@H](C)[C@]12Oc1c(Cl)c(OC)cc(OC)c1C2=O,inactive,inactive,inactive,inactive,,inactive,inactive,inactive,inactive,inactive,,26.6 µM (active),,,,,,,
CCOC=O,inactive,inactive,inactive,inactive,inactive,inactive,inactive,inactive,inactive,inactive,,,,,,,,,
NCc1cccc(CN)c1,inactive,inactive,inactive,inactive,,inactive,inactive,inactive,inactive,inactive,,24.4 µM (active),,,,,,,
CCOC(C)=O,inactive,inactive,inactive,inactive,inactive,inactive,inactive,inactive,inactive,inactive,,,,,,,,,
CCC(C)c1nccnc1OC (stereo not given),inactive,inactive,inactive,inactive,inactive,inactive,inactive,inactive,inactive,inactive,,,,,,,,,
Cc1cc(Cc2cc(C)cc(C(C)(C)C)c2O)c(O)c(C(C)(C)C)c1,inactive,inactive,,inactive,,,inactive,inactive,,inactive,,41.4 µM (active),,,151 µM (active),100 µM (active),176 µM (active),,
Nc1cc(Cl)c(-c2cc(Cl)c(N)cc2Cl)cc1Cl,inactive,inactive,inactive,inactive,inactive,inactive,,,inactive,inactive,,,18.1 µM (active),13.2 µM (active),,,,,
CCCCc1ccc2ccccc2c1S(=O)(=O)O,inactive,inactive,inactive,inactive,inactive,inactive,inactive,inactive,inactive,inactive,,,,,,,,,
Brc1cc(Br)c(Oc2c(Br)cc(Br)c(Br)c2Br)cc1Br,inactive,inactive,inactive,inactive,inactive,inactive,inactive,inactive,inactive,inactive,,,,,,,,,
CC(C)(C)C1CCCCC1O (stereo not given),inactive,inactive,inactive,inactive,inactive,inactive,inactive,inactive,inactive,inactive,,,,,,,,,
O=C(c1cc(O)c(O)c(O)c1)c1ccc(O)c(O)c1O,inactive,inactive,inactive,inactive,,inactive,inactive,inactive,inactive,inactive,,53.5 µM (active),,,,,,,
Cc1ccc2ccc3ccc(C)cc3c2c1,inactive,inactive,inactive,inactive,inactive,inactive,inactive,inactive,inactive,inactive,,,,,,,,,
CC(C)(c1ccc(Oc2ccc(N)cc2)cc1)c1ccc(Oc2ccc(N)cc2)cc1,inactive,inactive,inactive,inactive,inactive,inactive,inactive,,inactive,inactive,,,,2.77 µM (active),,,,,
FC(F)(F)N1C(F)(F)C(F)(F)OC(F)(F)C1(F)F,inactive,inactive,inactive,inactive,inactive,inactive,inactive,inactive,inactive,inactive,,,,,,,,,
C=CC(=O)OCC(CO)(COCC(COC(=O)C=C)(COC(=O)C=C)COC(=O)C=C)COC(=O)C=C,inactive,,inactive,inactive,,inactive,inactive,,inactive,,1.29 µM (active),2.92 µM (active),,2.9 µM (active),,,,2.71 µM (active),
Cc1cc(C(=C2C=CC(=Nc3ccc(S(=O)(=O)O)cc3)C=C2)c2ccc(Nc3ccc(S(=O)(=O)O)cc3)cc2)cc(S(=O)(=O)O)c1N,inactive,inactive,inactive,inactive,inactive,inactive,inactive,inactive,inactive,inactive,,,,,,,,,
c1ccc(CNc2ncnc3c2ncn3C2CCCCO2)cc1 (stereo not given),inactive,inactive,inactive,inactive,inactive,inactive,inactive,inactive,,inactive,,,,,23.3 µM (active),,,,
Nc1ccc(O)c(C(=O)O)c1,inactive,inactive,inactive,inactive,inactive,inactive,inactive,inactive,inactive,inactive,,,,,,,,,

Compound,outcome [1],outcome [2],outcome [3],outcome [4],outcome [5],outcome [6],outcome [7],outcome [8],outcome [9],outcome [10],AC50 [2],AC50 [5],AC50 [7],AC50 [8],AC50 [9],AC50 [3],AC50 [6],AC50 [10],AC50 [1]
CCCCCCC(C)(C)C(=O)O,inactive,inactive,inactive,inactive,,inactive,,inactive,inactive,,,188 µM (active),187 µM (active),,,,,164 µM (active),
O=C(O)c1cccc(C(=O)O)n1,inactive,inactive,inactive,inactive,inactive,inactive,inactive,inactive,inactive,inactive,,,,,,,,,
CCCCCCCC(OC)OC,inactive,inactive,inactive,inactive,inactive,inactive,inactive,inactive,inactive,inactive,,,,,,,,,
O=C(F)C(F)(F)C(F)(F)C(F)(F)C(F)F,inactive,inactive,inactive,inactive,inactive,inactive,inactive,inactive,inactive,inactive,,,,,,,,,
COC(=O)C(F)(F)C(F)(F)C(F)(F)F,inactive,inactive,inactive,inactive,inactive,inactive,inactive,inactive,inactive,inactive,,,,,,,,,
O=C1c2ccc(O)c(O)c2C(=O)c2c(O)ccc(O)c21,inactive,inactive,inactive,inactive,,inactive,inactive,inactive,inactive,inactive,,12.6 µM (active),,,,,,,
CCO[Si](CCC1CCC2OC2C1)(OCC)OCC (stereo not given),inactive,inactive,inactive,inactive,inactive,inactive,inactive,inactive,inactive,inactive,,,,,,,,,
C=CCOCC(CO)(CO)CO,inactive,inactive,inactive,inactive,inactive,inactive,inactive,inactive,inactive,inactive,,,,,,,,,
CCOC(OCC)C(=O)c1ccccc1,inactive,inactive,inactive,inactive,inactive,inactive,inactive,inactive,inactive,inactive,,,,,,,,,
O=C1C=CC(=O)N1c1cccc(N2C(=O)C=CC2=O)c1,inactive,inactive,inactive,inactive,inactive,inactive,inactive,inactive,inactive,inactive,,,,,,,,,
Cc1ccc(N=Nc2c(O)ccc3ccccc23)c(C)c1,inactive,inactive,inactive,inactive,,inactive,,inactive,inactive,inactive,,13.2 µM (active),3.78 µM (active),,,,,,
Oc1c(Cl)ccc(Cl)c1Cl,inactive,inactive,inactive,inactive,inactive,inactive,inactive,inactive,inactive,inactive,,,,,,,,,
Oc1ccc(Cc2ccccc2O)cc1,inactive,inactive,inactive,inactive,inactive,inactive,inactive,inactive,inactive,inactive,,,,,,,,,
O=C1OC(=O)c2cc(-c3ccc4c(c3)C(=O)OC4=O)ccc21,inactive,inactive,inactive,inactive,inactive,inactive,inactive,inactive,inactive,inactive,,,,,,,,,
c1cc2cccc3c4cccc5cccc(c(c1)c23)c54,inactive,inactive,inactive,inactive,inactive,inactive,inactive,inactive,inactive,inactive,,,,,,,,,
C=CC(=O)OCCC(F)(F)C(F)(F)C(F)(F)C(F)(F)C(F)(F)C(F)(F)C(F)(F)C(F)(F)F,inactive,inactive,inactive,inactive,inactive,inactive,inactive,inactive,inactive,inactive,,,,,,,,,
Clc1ccc2c(Cl)ccnc2c1,inactive,inactive,inactive,inactive,inactive,inactive,inactive,inactive,inactive,inactive,,,,,,,,,
COc1ccccc1NC(=O)c1cc2ccccc2cc1O,,,inactive,inactive,,,,,,,82.7 µM (active),22.7 µM (active),57.3 µM (active),23.3 µM (active),6.07 µM (active),,137 µM (active),54.8 µM (active),100 µM (active)
CC=O,inactive,inactive,inactive,inactive,inactive,inactive,inactive,inactive,inactive,inactive,,,,,,,,,
C[C@]12CC[C@@H]3c4ccc(O)cc4CC[C@H]3[C@@H]1CC[C@@H]2OC(=O)CCC1CCCC1,inactive,inactive,,inactive,inactive,,inactive,inactive,inactive,inactive,,,,,,164 µM (active),125 µM (active),,
Cn1sccc1=O,inactive,,inactive,inactive,inactive,inactive,,,inactive,,163 µM (active),,161 µM (active),163 µM (active),,,,159 µM (active),
O=C(O)CCC(F)(F)C(F)(F)C(F)(F)C(F)(F)C(F)(F)C(F)(F)F,inactive,inactive,inactive,inactive,inactive,inactive,inactive,inactive,inactive,inactive,,,,,,,,,
